# ± gives the standard deviation of the averaged measurements.
# Tests used:
# DLD1 [1] = assay: cell viability (CellTiter-Glo) relative to plate median (fraction of plate median); higher = more viable cells; conditions: 5 µM; treatment time 24 h; reporter: 7TFP
# Method in brief: (§1)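 Two independent replicates were averaged for each reported value. Library compounds were applied at a final 5 µM for 24 h to colorectal cancer cell lines stably expressing lentiviral TCF/Wnt firefly luciferase reporters. Firefly luciferase or CellTiterGlo luminescence from each well was normalised to the plate median.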
# HCT116 = assay: as above; conditions: 5 µM; treatment time 24 h; reporter: TCF4/Wnt
# Method in brief: as §1
# SW480 [2] = assay: as above; conditions: 5 µM; treatment time 24 h; reporter: 7TFP
# Method in brief: as §1
# DLD1 [3] = assay: TCF/Wnt firefly luciferase reporter signal relative to plate median (fraction of plate median); higher = higher Wnt reporter signal; conditions: 5 µM; treatment time 24 h; reporter: 7TFP
# Method in brief: as §1
# SW480 [4] = assay: as above; conditions: 5 µM; treatment time 24 h; reporter: 7TFP
# Method in brief: as §1
Compound,cell viability (DLD1 [1]),cell viability (HCT116),cell viability (SW480 [2]),TCF/Wnt firefly luciferase reporter signal (DLD1 [3]),TCF/Wnt firefly luciferase reporter signal (SW480 [4])
C[C@@H]1C[C@H]2[C@@H]3CCC4=CC(=O)C=C[C@]4(C)[C@@]3(F)[C@@H](O)C[C@]2(C)[C@@]1(O)C(=O)CO,1.06 ± 0.071,1.05 ± 0.057,0.977 ± 0.016,1.04 ± 0.082,1.05 ± 0.035
C=C1C(=O)O[C@H]2C[C@@H]1C(OC(C)=O)C/C(C)=C/CC/C(C)=C/CC[C@@]2(C)O (stereo not given in full),0.888 ± 0.067,0.999 ± 0.058,1.06 ± 0.014,0.885 ± 0.13,0.892 ± 0.0092
Cc1cc(O)c(C=O)c2c1C(=O)Oc1c(C)c(O)c3c(c1O2)C(O)OC3=O (stereo not given),0.975 ± 0.092,1.11,0.988 ± 0.017,1.04 ± 0.068,1.02 ± 0.036
COc1cc([S+](C)[O-])ccc1-c1nc2cccnc2[nH]1 (stereo not given),0.968 ± 0.028,0.979 ± 0.058,0.953 ± 0.025,0.907 ± 0.22,0.794 ± 0.057
CS(C)(=O)=O,1.01 ± 0.081,1.05 ± 0.071,0.962 ± 0.035,1.26 ± 0.071,1.05 ± 0.064
COc1ccc2c(c1)OCC(Cc1ccc(OC)c(OC(C)=O)c1)C2=O (stereo not given),1.025 ± 0.0071,0.919 ± 0.059,1.03,0.969 ± 0.12,0.858 ± 0.18
N=C(N)c1ccc(OCCCCCOc2ccc(C(=N)N)cc2)cc1,0.93 ± 0.21,0.9365 ± 0.0078,1.01 ± 0.014,1.035 ± 0.0071,0.795 ± 0.013
CC(=O)NO,1.035 ± 0.0071,0.999 ± 0.059,1.05 ± 0.057,1.155 ± 0.0071,1.075 ± 0.0071
Nc1nc(F)nc2c1ncn2[C@@H]1O[C@H](COP(=O)(O)O)[C@@H](O)[C@@H]1O,0.987 ± 0.061,0.942 ± 0.019,0.972 ± 0.054,0.926 ± 0.018,1.04 ± 0.021
C=C(C)[C@@H]1CC[C@]2(C(=O)O[C@@H]3O[C@H](CO[C@@H]4O[C@H](CO)[C@@H](O[C@@H]5O[C@@H](C)[C@H](O)[C@@H](O)[C@H]5O)[C@H](O)[C@H]4O)[C@@H](O)[C@H](O)[C@H]3O)CC[C@]3(C)[C@H](C[C@@H](O)[C@@H]4[C@@]5(C)[C@@H](CC(=O)O)OC(C)(C)[C@@H]5CC[C@]43C)[C@@H]12 [Isochiisanoside (6)],0.92 ± 0.055,0.934 ± 0.0028,0.915 ± 0.066,0.953 ± 0.15,0.945 ± 0.0071
Nc1ccn([C@@H]2O[C@H](CO)[C@@H](O)[C@H]2O)c(=O)n1,0.977 ± 0.033,1.06 ± 0.057,1.06 ± 0.028,1.16 ± 0.064,1.05 ± 0.057
O=C1OC(c2ccc(O)cc2)(c2ccc(O)cc2)c2ccccc21,1.01 ± 0.12,1.03 ± 0.12,1.025 ± 0.0071,0.981 ± 0.069,1.04 ± 0.057
CC1(C)O[C@@H]2C[C@H]3[C@@H]4CCC5=CC(=O)CC[C@]5(C)[C@@]4(F)[C@@H](O)C[C@]3(C)[C@]2(C(=O)CCl)O1,0.921 ± 0.12,0.925 ± 0.074,0.977 ± 0.061,0.927 ± 0.042,1.01 ± 0.066
Clc1ccc(COC(Cn2ccnc2)c2ccc(Cl)cc2Cl)cc1 (stereo not given),0.944 ± 0.11,0.972 ± 0.0085,0.99 ± 0.029,0.936 ± 0.13,1.03 ± 0.074
CC(=O)c1oc(C)c2c1C(=O)c1cccc(O)c1C2=O [Bhimamycin B],0.955 ± 0.019,1.01 ± 0.015,0.9505 ± 0.00071,1.02 ± 0.035,1.1 ± 0.028
COc1ccc(-c2oc3c(CC=C(C)C)c(O[C@@H]4O[C@H](CO)[C@@H](O)[C@H](O)[C@H]4O)cc(O)c3c(=O)c2O[C@@H]2O[C@@H](C)[C@H](O)[C@@H](O)[C@H]2O)cc1,1.03 ± 0.014,1.1 ± 0.085,0.957 ± 0.048,0.977 ± 0.1,0.974 ± 0.03
CCCCCCCCCCCCCCCC[N+](C)(C)C,0.9465 ± 0.0021,0.907 ± 0.093,0.969 ± 0.12,0.754 ± 0.12,0.701 ± 0.093
CC1=C(/C=C/C(C)=C/C=C/C(C)=C\C(=O)O)C(C)(C)CCC1,1.02 ± 0.05,0.949 ± 0.1,0.967 ± 0.012,0.827 ± 0.097,0.872 ± 0.044
CC(=O)OCC(=O)[C@@]1(O)CC[C@H]2[C@@H]3CCC4=CC(=O)CC[C@]4(C)[C@H]3C(=O)C[C@@]21C,1.04 ± 0.021,1 ± 0.079,1.12 ± 0.12,1.05 ± 0.021,1.04 ± 0.13
Nc1c2ccccc2nc2ccccc12,0.942 ± 0.071,0.919 ± 0.11,1.03 ± 0.021,1.52 ± 0.54,1.01 ± 0.13
CC(CCC(=O)O)C1CCC2C3CCC4CC(O)CCC4(C)C3C=CC12C (stereo not given),1.03 ± 0.021,0.943 ± 0.12,1.005 ± 0.0071,0.902 ± 0.071,0.964 ± 0.02
COc1cc(C)c(C(=O)O)c(O)c1,1.05 ± 0.014,1.11 ± 0.14,1 ± 0.037,0.924 ± 0.0085,0.986 ± 0.02
COc1cc(NS(=O)(=O)c2ccc(N)cc2)nc(OC)n1,0.9765 ± 0.0092,0.924 ± 0.031,0.956 ± 0.063,0.895 ± 0.28,0.8105 ± 0.0064
COC1=C[C@@H](C)[C@@H]2C[C@H]3OC(=O)C[C@H]4C(C)=C(OC)C(=O)[C@H]([C@@]2(C)C1=O)[C@@]34C,0.975 ± 0.064,0.972 ± 0.054,0.979 ± 0.044,1.025 ± 0.0071,1
C=CC(C)(O)CCC=C(C)CCC=C(C)C (mixture of isomers),1.09,0.977 ± 0.075,0.94 ± 0.0028,0.8335 ± 0.00071,0.851 ± 0.15
c1ccc(-c2ccc(C(c3ccccc3)n3ccnc3)cc2)cc1 (stereo not given),1.03 ± 0.035,1.01 ± 0.026,0.965 ± 0.011,0.938 ± 0.016,0.923 ± 0.033

# Source: the supplement of paper PMC6522484
